The record followed here is PubChem BioAssay (NCI).

This is part of a sample that, as a whole, favours compounds with a hit. Of some 83,000 tested, about 20% had one in any assay.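 Interpretation: 100, growth as untreated; towards 0, rising growth inhibition; 0, no net growth; 0 to -100, cell death. Compounds scoring below 10 were considered active.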 Unmarked numbers belong to inactive results. The source made the active and inactive calls.

Common to all, as to assay: NCI-60 one-dose screen, 48 h (100 = growth as untreated, 0 = no growth, -100 = all killed)
Common to all, as to conditions: 10 µM unless noted

Assay [1] deals with NCI-H23 lung.
Assay [2] concerns NCI-H226 lung.
In assay [3] the test system is NCI-H322M lung.
The subject of assay [4] is NCI-H460 lung.
The test system of assay [5] is HOP-92 NSCLC.
The test system of assay [6] is NCI-H522 lung.
In assay [7] the test system is A549/ATCC NSCLC.
Assay [8] concerns 786-0 renal.
Assay [9] relates to COLO 205 colon.
Assay [10] deals with DU-145 prostate.
Assay [11] relates to K-562 leukemia.
Assay [12] relates to MALME-3M melanoma.
For assay [13], the system named is MDA-MB-231 breast.
The test system of assay [14] is RXF 393 renal.
In assay [15] the test system is SF-268 CNS.
Assay [16] relates to SF-295 CNS.
In assay [17] the test system is SF-539 CNS.
Assay [18] relates to UACC-257 melanoma.
Assay [19] has as its system M14 melanoma.
Assay [20] relates to HOP-62 NSCLC.

For the compound `Cn1cc(-c2cc(N)n3nc(-c4c[nH]c5ccccc45)cc3n2)c2cc(Br)ccc21`, the growth was -75.2% (active) in assay [1]; -11.9% (active) in assay [2]; -37.2% (active) in [3]; -59% (active) in assay [4]; -74.5% (active) in [5]; -74.7% (active) in [6]. Also, the growth in assay [7] is -50% (active); in [8], -73.7% (active); in [9], -90.1% (active); in assay [10], -70% (active); in [11], 7.7% (active); in assay [12] it was -76.9% (active). Further, the growth in [13] was -89.3% (active); in assay [14] it was -80.6% (active); in assay [15], -39.8% (active); in assay [16], -93.6% (active); in assay [17], -93.7% (active); in assay [18] it was -79.8% (active). For the same compound, the growth in assay [19] is -65.7% (active).
Consider `COc1cc(CNC(=O)C[C@H](C)CCC=C(C)C)ccc1OCc1cn(-c2cccc(C(F)(F)F)c2)nn1`, for which the growth was 79.4% in assay [1]; 72.3% in assay [2]; 90.1% in assay [3]; 14.6% in [4]; 86.1% in assay [5]; 83.1% in [6]. Further, the growth in assay [7] was 42.6%; in assay [8], 93%; in assay [9] it was 74.2%; in assay [10] it was 101%; in assay [11], 59%; in assay [12], 80.8%. In addition, the growth in assay [13] is 87.2%; in [14], 88.3%; in assay [15], 83.9%; in assay [16], 72.9%; in [17], 16.3%; in assay [18] it was 104%. In addition, the growth in assay [19] was 92.1%.
Regarding `COc1cc(CNC(=O)C[C@H](C)CCC=C(C)C)ccc1OCc1cn(-c2ccccc2Cl)nn1`, the growth in assay [2] is 59.7%.
Still for that read-out and setting: then `FC(F)(F)CN1CCN(CCn2c(C(F)(F)F)cc3c(Cl)ncnc32)CC1`, with 86.7%.
For `C=CC(=O)Nc1ccc(C(=O)/C=C/c2ccc(N(C)C)cc2)c(O)c1`, the growth in [2] was 28.6%; in assay [3], 41.1%; in assay [20], 10.1%; in assay [4], 0.849% (active); in assay [5], 45.8%; in assay [6], -67.5% (active). Also, the growth is 12.8% in assay [7]; -1.73% (active) in assay [8]; -59.6% (active) in assay [9]; 7.83% (active) in [10]; 12% in assay [11]; 3.17% (active) in assay [12]. Besides, the growth is 26.9% in [13]; -63.8% (active) in assay [14]; 21.5% in assay [15]; 13.1% in [16]; -21.8% (active) in [17]; 0.649% (active) in assay [18]. Besides, the growth in assay [19] is -5.06% (active).
With `CN1CCN(c2ccc3c4c(cccc24)C(=O)N(c2cccc(-c4nn(-c5ccccc5)cc4-c4nc5ccccc5s4)c2)C3=O)CC1`, the growth in [2] was 95.9%; in assay [3], 111%; in assay [20], 114%; in assay [4], 18.5%; in [5], 71.7%; in [6], 110%. Further, the growth is 97.9% in [7]; 46.5% in assay [8]; 91.1% in assay [9]; 58.4% in assay [10]; -57.6% (active) in [11]; 74.4% in assay [12]. In addition, the growth in assay [13] was 33.7%; in [14], 72.9%; in [15], 100%; in assay [16], 112%; in [17], 81.6%; in [18] it was 119%. Besides, the growth in [19] was 90.6%.
On to `FC(F)(F)c1cc2c(Cl)ncnc2n1CCN1CCOCC1`, for which the growth in assay [2] is 91.4%; in [3] it was 74.9%; in [20] it was 91.5%; in assay [4], 86%; in [5] it was 107%; in assay [6] it was -80.3% (active). Further, the growth in [7] was 92.3%; in [8], 99.3%; in assay [9], 79.5%; in assay [10] it was 73.6%; in [11], 0.361% (active); in assay [12], 88.1%. The growth in assay [13] was 56.4%; in assay [14], 100%; in assay [15], 64.5%; in assay [16] it was 86.7%; in assay [17] it was 87%; in assay [18], 75.5%. For the same compound, the growth in assay [19] is 44.9%.
For the compound `Cc1nc2sccn2c1-c1nnc(SCC(C)C)o1`, the growth in assay [2] was 62%; in assay [3], 82.1%; in [20] it was 95.2%; in [4] it was 97%; in [5], 64.4%; in [6], 71.5%. The growth in assay [7] is 91.3%; in assay [8], 82.3%; in [9], 106%; in assay [10] it was 99.1%; in assay [11], 52.7%; in assay [12], 97.8%. Moreover, the growth in assay [13] was 87.1%; in assay [14] it was 104%; in assay [15], 88.5%; in [16], 86.1%; in assay [17] it was 93.3%; in [18] it was 98.7%. Besides, in [19], the growth was 99.9%.
For `COc1ccc2[nH]c(=O)c(CSc3ccccc3Nc3nccc(-c4ccc(Cl)cc4)n3)cc2c1`, the growth was 45.7% in [2]; 69.5% in [3]; 69.2% in [20]; 33.3% in [4]; 36.6% in assay [5]; 4.52% (active) in [6]. For the same compound, the growth was 52.5% in [7]; 43.4% in [8]; 61.8% in assay [9]; 48.7% in assay [10]; 39.7% in assay [11]; 32.1% in assay [12]. In addition, the growth was 60.9% in assay [13]; -4.36% (active) in [14]; 55.1% in [15]; 32.8% in [16]; 21.7% in [17]; 73.4% in [18]. Moreover, the growth in assay [19] is 68.5%.
Consider `Nc1cc2ccccc2c(=O)n1NC(=O)c1ccccc1`, for which the growth is 80.8% in assay [2]; 104% in assay [3]; 103% in [20]; 105% in assay [4]; 111% in assay [5]; 103% in assay [7]. Besides, the growth is 105% in assay [8]; 111% in [9]; 104% in [10]; 97.6% in assay [11]; 84.4% in assay [12]; 87% in assay [13]. For the same compound, the growth in assay [14] is 104%; in assay [15], 95.9%; in assay [16], 90.6%; in [17] it was 93.7%; in [18], 104%; in assay [19] it was 100%.
